Source: PubChem BioAssay (NCATS)
Records with an inconclusive call do not appear. Entries that show only a call come without a potency. Calls of active or inactive are those of the source. Calls follow the shape of the dose curve; as a rule, active = well fitted cell-killing curve with a large enough effect; inconclusive = small, poorly fitted or top-dose-only effect; inactive = flat fitted curve, though single readings scatter.

Test: Cellular viability qHTS for adrenocortical cancer (ACC) cell line NCI-H295R (AID 1963990); also: nearly all actives have a fitted effect of over 60% in size
Conditions: CellTiter-Glo ATP luminescence, 48 h; series mostly up to 46.1 µM
Description: PI: Naris Nilubol, MD Surgical Oncology Program, National Cancer Institute (NCI) National Institute of Health (NIH), Bethesda, Maryland Adrenocortical cancer (ACC) is a rare malignancy with poor survival outcomes and few treatment options. Currently, mitotane is the only FDA-approved therapy for ACC. Although adjuvant radiation therapy is rarely utilized, it has the potential to improve survival in select cases. Through a quantitative high-throughput drug screen (qHTS), we identified auranofin (AF), a thioredoxin reductase (TXNRD) inhibitor, as a promising candidate drug. This study aims to evaluate whether AF can enhance the efficacy of radiation therapy in the treatment of ACC. Two human ACC cell lines, SW-13 and NCI-H295R, were screened using the National Center for Advancing Translational Sciences (NCATS) Pharmaceutical Collection (NPC) and the Mechanism Interrogation PlatE (MIPE) library (~4,991 compounds). CellTiter-Glo (Cat # G7570, Promega, Madison, WI) was utilized to measure cell viability. Described herein are the results of the corresponding viability assay.
PROTOCOL TABLE (as described by Inglese J, Shamu CE and Guy RK. 2007) SEQUENCE No. (e.g., 1, 2, 3, etc.); […] (e.g., Cells, Incubation, Reagent, etc.); VALUE; DESCRIPTION. 1; Cells; 5 uL; white, solid-bottom, 1536-well tissue-culture treated plates. 2; Time; overnight culture at 37C with 5% CO2. 3; Compounds and control; 23 nL; Kalypsis pin tool (Wako USA) equipped with a 1536-well pin head to transfer to the assay plates. 4; Time; 48 hours; 37C with 5% CO2. 5; Reagent; 4 uL; CellTiter-Glo luminescent substrate mix. 6; Time; 20 min at room temperature. 7; Detection; Luminescence; ViewLux plate reader NOTES (numbers refer to Sequence numbers above) 1. NCI-H295R cells were harvested from a T175 flask and resuspended in ITS-supplemented DMEM serum-free medium at a concentration of 300 000 cells/mL. Then 5 uL of resuspended cells were dispensed into each well of white, solid-bottom, 1536-well tissue-culture-treated plates using a multidrop combi dispenser. The plates were covered with stainless steel gasket lids. 2-3. The plates were cultured overnight at 37C with 5% CO2. Twenty-three nL of compounds (eight selected concentrations from the NPC / MIPE) or positive control (10 mM stock of bortezomib) in DMSO was transferred to each well of the assay plate using a pin tool (Kalypsys, San Diego, CA, USA). The final concentration of the compounds in the 5 uL assay volume ranged from 0.5 nM to 46 uM. 4-6. After 48 hours of incubation at 37C and 5% CO2, 4 uL of CellTilter-Glo luminescent substrate mix (Promega, Madison, WI, USA) was added to each well. Then the plates were incubated for 20 minutes at room temperature. 7. After incubation, luminescence was measured using a ViewLux plate reader (PerkinElmer, Waltham, MA, USA) with a clear filter was used to measure the number of metabolically competent cells. To determine compound activity in the qHTS assay, the titration-response data for each sample was plotted and modeled by a four-parameter logistic fit yielding IC50 and efficacy (maximal response) values. Raw plate reads for each titration point were normalized relative to positive control ([…], 100% inhibition) and DMSO-only wells (basal, 0%). REFERENCES: Inglese J, Shamu CE and Guy RK, Reporting data from high throughput screening of small molecule libraries, Nature Chemical Biology, 2007, 3(8): 438-441. doi.org/10.1038/nchembio0807-438.

SMILES	Potency
Cc1nc2n(c(=O)c1CCN1CCC(C(=O)c3ccc(F)cc3)CC1)CCS2	inactive
N#Cc1ccc(Oc2ccc3c(c2)COB3O)cc1	inactive
COC(=O)N(CC(=O)O)Cc1cccc(OCc2nc(-c3ccc(Cl)cc3)oc2C)c1	inactive
CC(=O)N1CCC(Nc2cc(C(=O)NC[C@H](O)CN3CCc4ccccc4C3)ncn2)CC1	inactive
NS(=O)(=O)Oc1ccc2c3c(c(=O)oc2c1)CCCCC3	inactive
Nc1ncnc2c1c(COc1cccc(Cl)c1)nn2C1CCOCC1	inactive
CCCCC(CC)CN1CN(CC(CC)CCCC)CC(C)(N)C1 (stereo not given)	inactive
NC(=O)c1ccc2nc(-c3ccc(C4(N)CCC4)cc3)c(-c3ccccc3)n2n1	6.31 µM (active)
CCCCN(CCCC)C(C(N)=O)c1ccc(OC)cc1 (stereo not given)	inactive
c1ccc2occc2c1	inactive
Cc1c2oc3c(C)ccc(C(=O)N[C@@H]4C(=O)N[C@H](C(C)C)C(=O)N5CCC[C@H]5C(=O)N(C)CC(=O)N(C)[C@@H](C(C)C)C(=O)O[C@@H]4C)c3nc-2c(C(=O)N[C@@H]2C(=O)N[C@H](C(C)C)C(=O)N3CCC[C@H]3C(=O)N(C)CC(=O)N(C)[C@@H](C(C)C)C(=O)O[C@@H]2C)c(N)c1=O	0.0517 µM (active)
C=CC[N+]1([C@H]2C[C@H]3[C@@H]4CC[C@H]5C[C@H](O)[C@@H](N6CCOCC6)C[C@]5(C)[C@H]4CC[C@]3(C)[C@H]2OC(C)=O)CCCC1	inactive
O=C(CCCN1CCN(c2ccccn2)CC1)c1ccc(F)cc1	inactive
COc1ccc2cc(CCC(C)=O)ccc2c1	inactive
Cn1cc(C(=O)[C@@H]2CCc3nc[nH]c3C2)c2ccccc21	inactive
NC(=S)N/N=C/c1ncccc1N	inactive
O=C(Nc1ccccc1)OCC(CN1CCCCC1)OC(=O)Nc1ccccc1 (stereo not given)	23.1 µM (active)
CCc1cc(Nc2nccc(-c3c(-c4ccc(OC)c(C(=O)Nc5c(F)cccc5F)c4)nc4ccccn34)n2)c(OC)cc1N1CCC(N2CCN(S(C)(=O)=O)CC2)CC1	inactive
CN(C)CCOC(c1ccccc1)c1ccc(Br)cc1 (stereo not given)	13 µM (active)
O=C1NC(=O)/C(=C/c2ccc3nccnc3c2)S1	inactive

SMILES	Potency
NNC(=O)CP(=O)(c1ccccc1)c1ccccc1	16.4 µM (active)
COc1ccc(-n2c(SCCCN3C(=O)c4cccc5cccc(c45)C3=O)nnc2-c2ccncc2)cc1	inactive
NCCNc1cccc2ccccc12	20.6 µM (active)
CCC(=O)Oc1ccc2c(c1)CC[C@@H]1[C@@H]2CC[C@@]2(C)[C@H]1C[C@@H](OC(=O)CC)[C@@H]2OC(=O)CC	inactive
C=C[C@@H]1CN2CCC1C[C@H]2[C@H](O)c1ccnc2ccc(OC)cc12 (stereo not given in full)	inactive
C[C@@H](c1ccc2nccn2c1)n1nnc2ncc(-c3cnn(C)c3)nc21	inactive
CC1(COc2ccc(CC3SC(=O)NC3=O)cc2)CCCCC1 (stereo not given)	16.4 µM (active)
NC(=O)c1c(OCc2c(F)cc(Br)cc2F)nsc1NC(=O)NCCCCN1CCCC1	22.4 µM (active)
CCCSS/C(CCO)=C(\C)N(C=O)Cc1cnc(C)nc1N	9.2 µM (active)
CCCCCCOc1ccccc1C(N)=O	inactive
COc1ccc(S(=O)(=O)NCc2ccc(C(=O)NCCc3ccc(Cl)cn3)cc2)cc1	inactive
CCCCOC(=O)c1ccc(N)cc1	inactive
CCN(CC)CCCN(c1ccccc1)C1Cc2ccccc2C1	25.9 µM (active)
N[C@H](C(=O)O)[C@@H](O)c1ccc(O)c(O)c1	inactive
CCCCOc1cc(C(=O)NCCN(CC)CC)c2ccccc2n1	20.6 µM (active)
C[C@H]1CN(C2COC2)CCN1c1ccc(Nc2cc(-c3ccnc(N4CCn5c(cc6c5CC(C)(C)C6)C4=O)c3CO)cn(C)c2=O)nc1	inactive
O=C1CC[C@H](N2Cc3c(OCc4ccc(CN5CCOCC5)cc4)cccc3C2=O)C(=O)N1	inactive
COc1ccc(-n2nc(CCC(=O)N(C)O)cc2-c2ccc(Cl)cc2)cc1	16.4 µM (active)
COc1ccc2c(c1)C(=O)N(CCc1ccc(S(=O)(=O)NC(=O)NC3CCCCC3)cc1)C(=O)C2(C)C	inactive
OC(CCN1CCCCC1)(c1ccccc1)C1CCCCC1 (stereo not given)	4.61 µM (active)
